# Several values for one entry are separate records, joined by “and”; a condition that tells them apart may be missing. Equal values may be shown once. Inconclusive results are not listed. Entries that show only a call come without a potency. Activity calls are given as the source filed them. Unless noted, calls come from the whole dose curve.
# What was measured:
# [1] = Cell Viability - MRC5 (AID 434); conditions: MRC5 lung fibroblast viability, qHTS;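 note: potency is the fitted concentration of half-maximal effect; potency reflects cytotoxicity seen as loss of intracellular ATP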
# Method in brief: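 qHTS cytotoxicity in human lung fibroblast MRC5 cells; 40 hr treatment, 37 °C; cellular ATP by luciferase luminescence; DMSO = 0%, 100 uM tamoxifen = 100% inhibition; Hill-fit AC50.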
# [2] = Cell Viability - H-4-II-E (AID 543; active = well fitted curve in the direction sought with a large enough effect; an effect the other way counts as inactive or inconclusive; note: nearly all actives have a fitted effect of over 35% in size); conditions: H-4-II-E rat hepatoma viability; series mostly up to 92.2 µM
# Method in brief: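 Luminescent ATP signal (CellTiter-Glo) served as the viability read-out, with cytotoxicity seen as a concentration-dependent ATP drop. Cells were treated for 40 hours in complete medium. AC50 values derive from Hill-equation modelling.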
# [3] = Cell Viability - LYMP2-022 (AID 987; active = well fitted curve in the direction sought with a large enough effect; an effect the other way counts as inactive or inconclusive; note: nearly all actives have a fitted effect of over 55% in size); conditions: LYMP2-022 lymphoblastoid cell viability; series mostly up to 92.2 µM
# Method in brief: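 qHTS: human lymphoblastoid cells 2500/well; 5 hr 37 C; cpd added; 24 hr 37 C; CellTiter-Glo, 30 min RT; luminescence. AC50 via Hill fit; tetraoctylammonium bromide positive ctrl.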
# [4] = Cell Viability - LYMP2-024 (AID 988; active = well fitted curve in the direction sought with a large enough effect; an effect the other way counts as inactive or inconclusive; note: nearly all actives have a fitted effect of over 60% in size; note: potency is the fitted concentration of half-maximal effect); conditions: LYMP2-024 lymphoblastoid cell viability; series mostly up to 92.2 µM
# Method in brief: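 Steps: seed 2500 cells/well, 5 hr 37 C; add compound, 24 hr 37 C; add CellTiter-Glo, 30 min room temperature; read luminescence. AC50 derived by Hill modelling of concentration-dependent ATP loss.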
# [5] = target: Bile acid receptor (Homo sapiens) (UniProt Q96RI1); experiment: qHTS assay for small molecule agonists of farnesoid X receptor signaling (AID 588527); conditions: HEK293T FXR-UAS-bla, beta-lactamase ratio, 16 h; stronger effect = higher value
# Chain of Bile acid receptor (Homo sapiens) (Q96RI1 whole entry, looked up): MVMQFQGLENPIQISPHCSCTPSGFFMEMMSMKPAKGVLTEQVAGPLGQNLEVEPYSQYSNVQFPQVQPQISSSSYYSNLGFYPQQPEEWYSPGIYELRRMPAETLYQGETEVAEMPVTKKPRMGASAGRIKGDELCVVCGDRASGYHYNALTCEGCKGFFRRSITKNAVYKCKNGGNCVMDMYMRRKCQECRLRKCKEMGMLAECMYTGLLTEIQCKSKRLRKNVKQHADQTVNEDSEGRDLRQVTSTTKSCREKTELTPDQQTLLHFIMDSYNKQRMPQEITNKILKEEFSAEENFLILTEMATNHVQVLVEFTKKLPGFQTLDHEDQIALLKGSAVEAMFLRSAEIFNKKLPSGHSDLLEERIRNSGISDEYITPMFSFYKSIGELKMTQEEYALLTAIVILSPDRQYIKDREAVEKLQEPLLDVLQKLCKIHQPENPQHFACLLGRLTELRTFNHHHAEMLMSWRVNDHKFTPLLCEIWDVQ
# Method in brief: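 Quantitative HTS used FXR-UAS-bla HEK293T cells with 16 h compound incubation at 37 C. EC50 values came from concentration-response curves normalized to chenodeoxycholic acid.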
# [6] = qHTS assay for small molecule antagonists of peroxisome proliferator-activated receptor delta signaling (AID 588535; active = well fitted inhibition curve with a large enough effect in the signal ratio, with a control signal flat, not every such curve was filed as active; the % refers to the signal ratio;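 for max response: cells co-treated with a PPAR-delta agonist as stimulator during compound exposure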); conditions: HEK293T PPARd-UAS-bla, beta-lactamase FRET ratio, 18 h; 460 nm channel
# Method in brief: (§1)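 HEK293T PPAR-delta-UAS-bla cells, 4000/well, 2% charcoal/dextran FBS; 5 h 37 C; cpd titration; 18 h 37 C; CCF4 2 h RT; FI 460/530 nm; Hill fit → IC50, efficacy.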
# [7] = target: Peroxisome proliferator-activated receptor delta (Homo sapiens) (UniProt Q03181); experiment: as above; conditions: HEK293T PPARd-UAS-bla, beta-lactamase FRET ratio, 18 h; series mostly up to 76.7 µM
# Chain of Peroxisome proliferator-activated receptor delta (Homo sapiens) (Q03181 whole entry, looked up): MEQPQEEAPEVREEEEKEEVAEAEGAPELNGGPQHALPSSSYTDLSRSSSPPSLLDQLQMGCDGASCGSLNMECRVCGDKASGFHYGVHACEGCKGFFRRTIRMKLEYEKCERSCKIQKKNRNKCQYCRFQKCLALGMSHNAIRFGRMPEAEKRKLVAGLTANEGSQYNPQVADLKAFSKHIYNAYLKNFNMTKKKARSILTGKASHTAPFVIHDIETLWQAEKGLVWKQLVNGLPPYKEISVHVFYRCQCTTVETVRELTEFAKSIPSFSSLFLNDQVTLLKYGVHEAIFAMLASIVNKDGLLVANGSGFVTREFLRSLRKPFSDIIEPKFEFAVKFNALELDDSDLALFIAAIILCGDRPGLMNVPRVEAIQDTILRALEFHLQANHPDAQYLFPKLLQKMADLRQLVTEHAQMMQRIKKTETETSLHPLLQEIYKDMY
# Method in brief: as §1
# [8] = target: Peroxisome proliferator-activated receptor gamma (Homo sapiens) (UniProt P37231); experiment: qHTS assay for small molecule agonists of peroxisome proliferator-activated receptor gamma signaling (AID 588536; active = well fitted curve in the direction sought with a large enough effect in the signal ratio, with a control signal flat, not every such curve was filed as active; the % refers to the signal ratio); conditions: HEK293 PPARg-UAS-bla, beta-lactamase ratio, 16 h, percent of rosiglitazone response, DMSO as zero; series mostly up to 76.7 µM
# Chain of Peroxisome proliferator-activated receptor gamma (Homo sapiens) (P37231 whole entry, looked up): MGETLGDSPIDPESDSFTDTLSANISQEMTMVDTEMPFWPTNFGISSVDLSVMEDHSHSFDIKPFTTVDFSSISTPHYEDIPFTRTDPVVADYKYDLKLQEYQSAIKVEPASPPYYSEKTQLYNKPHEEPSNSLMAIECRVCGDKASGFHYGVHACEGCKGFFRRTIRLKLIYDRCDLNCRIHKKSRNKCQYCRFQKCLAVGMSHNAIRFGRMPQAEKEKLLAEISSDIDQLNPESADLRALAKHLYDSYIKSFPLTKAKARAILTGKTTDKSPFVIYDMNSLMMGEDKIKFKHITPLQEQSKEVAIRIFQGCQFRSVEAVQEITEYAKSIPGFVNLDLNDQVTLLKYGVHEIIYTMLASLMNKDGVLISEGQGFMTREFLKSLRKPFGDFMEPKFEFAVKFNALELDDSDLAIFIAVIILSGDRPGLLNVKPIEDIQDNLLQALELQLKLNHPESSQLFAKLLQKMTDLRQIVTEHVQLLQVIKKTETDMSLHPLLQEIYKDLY
# Method in brief: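 HEK293 UAS-bla reporter line, 1% charcoal/dextran FBS; titration, 16 h, 37 C; CCF4 loading 2 h RT; fluorescence 460/530 nm. Normalized to rosiglitazone 2 uM = 100%, DMSO = 0%.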
# [9] = target: Vitamin D3 receptor (Homo sapiens) (UniProt P11473); experiment: qHTS assay for small molecule agonists of vitamin D receptor signaling (AID 588543); conditions: HEK293T VDR-UAS-bla, beta-lactamase ratio, 16 h; series mostly up to 76.8 µM
# Chain of Vitamin D3 receptor (Homo sapiens) (P11473 whole entry, looked up): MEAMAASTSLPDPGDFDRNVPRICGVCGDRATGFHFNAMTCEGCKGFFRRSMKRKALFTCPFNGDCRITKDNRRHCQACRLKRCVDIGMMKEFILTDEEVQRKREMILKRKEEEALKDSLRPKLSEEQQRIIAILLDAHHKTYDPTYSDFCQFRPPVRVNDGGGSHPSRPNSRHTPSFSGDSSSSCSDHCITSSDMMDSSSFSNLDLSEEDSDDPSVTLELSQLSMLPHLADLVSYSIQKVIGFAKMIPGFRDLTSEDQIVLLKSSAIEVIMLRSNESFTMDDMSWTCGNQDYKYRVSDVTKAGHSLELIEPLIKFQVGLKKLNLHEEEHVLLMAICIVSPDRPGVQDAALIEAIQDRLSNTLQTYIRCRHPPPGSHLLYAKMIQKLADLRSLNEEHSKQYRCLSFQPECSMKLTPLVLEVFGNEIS
# Method in brief: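 β-lactamase reporter, VDR-UAS-bla HEK293T, agonist mode. Cells plated 5 h at 37 °C, compound titration 16 h at 37 °C, CCF4 dye 2 h RT, ratio 460/530 nm. Hill fit → EC50, efficacy vs 50 nM 1α,25-(OH)2D3.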
# [10] = target: Thyroid hormone receptor beta (Homo sapiens) (UniProt P10828); experiment: qHTS assay for small molecule agonists of thyroid hormone receptor beta signaling (AID 588545); conditions: TR-UAS-bla GripTite HEK 293, beta-lactamase ratio, agonist mode, 18 h; series mostly up to 76.7 µM
# Chain of Thyroid hormone receptor beta (Homo sapiens) (P10828 whole entry, looked up): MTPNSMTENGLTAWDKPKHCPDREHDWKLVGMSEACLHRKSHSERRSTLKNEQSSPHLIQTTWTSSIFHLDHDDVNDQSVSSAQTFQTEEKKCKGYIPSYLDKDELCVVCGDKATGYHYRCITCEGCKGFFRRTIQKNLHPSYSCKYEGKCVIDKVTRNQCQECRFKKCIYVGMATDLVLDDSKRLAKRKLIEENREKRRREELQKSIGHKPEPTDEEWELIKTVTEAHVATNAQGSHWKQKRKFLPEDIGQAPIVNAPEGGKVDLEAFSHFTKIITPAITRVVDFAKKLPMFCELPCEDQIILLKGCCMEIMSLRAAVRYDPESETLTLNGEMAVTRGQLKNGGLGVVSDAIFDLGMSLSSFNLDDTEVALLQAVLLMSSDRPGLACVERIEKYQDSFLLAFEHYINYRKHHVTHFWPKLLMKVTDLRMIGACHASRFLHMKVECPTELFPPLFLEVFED
# Method in brief: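 Cells (2500/well) were seeded, incubated 4 hrs at 37 C, dosed with a compound series, incubated 18 hrs, loaded with CCF4 dye for 2 hrs at RT, then read for fluorescence. Data were scaled between DMSO (0%) and 10 nM T3 (100%).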
# [11] = qHTS assay for environmental chemicals that activate the Aryl hydrocarbon Receptor (AhR) signaling pathway (AID 651777; active = well fitted curve in the direction sought with a large enough effect; an effect the other way counts as inactive or inconclusive; note: nearly all actives have a fitted effect of over 15% in size; note: potency is the fitted concentration of half-maximal effect); conditions: 1A2-DRE human hepatoma cells, luciferase, 24 h; activation: stronger effect = higher value
# Method in brief: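 Human hepatoma 1A2-DRE cells stably carrying a DRE/CYP1A2 promoter–luciferase reporter, 1,200 cells/well, exposed to compound 24 hr at 37 C. Luciferase read by One-Glo luminescence after 30 min at room temperature; increased signal marks AhR activation.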
# [12] = qHTS assay for small molecule agonists of the antioxidant response element (ARE) signaling pathway measured by Nrf2-dependant transcriptional activity (AID 720636; active = well fitted curve in the direction sought with a large enough effect in the repeat runs; an effect the other way counts as inactive or inconclusive); conditions: ARE-luc HepG2, Nrf2 luciferase reporter, 16 h; series mostly up to 92.4 µM
# Method in brief: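 ARE-luc HepG2 cells carrying an Nrf2-responsive luciferase reporter, in medium with 1% dialyzed FBS, exposed to compound for 16 hr at 37 C, 5% CO2. Luminescence read 30 min after ONE-Glo addition.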
# [13] = Cell Viability - Jurkat (AID 426;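 active = dose-dependent loss of cell ATP signal giving a full or clear fitted curve, ranked by lower potency value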; note: potency is the fitted concentration of half-maximal effect); conditions: qHTS
# Method in brief: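 qHTS, 1536-well; Jurkat E6-1, 5000 cells/well, complete medium; cpd 40 hr, 37 °C; CellTiter-Glo 20 min RT; luminescence. AC50 by Hill fit.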
# [14] = Cell Viability - HepG2 (AID 433); conditions: qHTS;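 note: potency is the fitted concentration of half-maximal effect; potency for ATP loss meaning cytotoxicity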
# Method in brief: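 ATP luminescence (CellTiter-Glo) after 40 h compound exposure, 37 °C, HepG2, 1500 cells/well, complete medium. Normalized: DMSO = basal, 100 uM tamoxifen = 100% inhibition. AC50 via standard Hill equation.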
# [15] = Cell Viability - NIH 3T3 (AID 541; active = well fitted curve in the direction sought with a large enough effect; an effect the other way counts as inactive or inconclusive; note: nearly all actives have a fitted effect of over 25% in size; note: potency is the fitted concentration of half-maximal effect); conditions: NIH 3T3 cell viability, qHTS; activity change, negative = cytotoxicity: at 92.2 µM (top of the series)
# Method in brief: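 Luminescent ATP signal (CellTiter-Glo) served as the viability read-out after NIH 3T3 cells were exposed to compounds over a concentration range for 40 hr at 37 °C. Hill-equation modelling of concentration-response data gave AC50.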
# [16] = target: Estrogen receptor (Homo sapiens) (UniProt P03372); experiment: qHTS assay for small molecule antagonists of estrogen receptor alpha signaling (AID 588513; active = well fitted curve in the direction sought with a large enough effect in the signal ratio, with a control signal flat, not every such curve was filed as active; the % refers to the signal ratio); conditions: ER-alpha-UAS-bla HEK293, beta-lactamase ratio, antagonist mode; series mostly up to 76.9 µM
# Chain of Estrogen receptor (Homo sapiens) (P03372 whole entry, looked up): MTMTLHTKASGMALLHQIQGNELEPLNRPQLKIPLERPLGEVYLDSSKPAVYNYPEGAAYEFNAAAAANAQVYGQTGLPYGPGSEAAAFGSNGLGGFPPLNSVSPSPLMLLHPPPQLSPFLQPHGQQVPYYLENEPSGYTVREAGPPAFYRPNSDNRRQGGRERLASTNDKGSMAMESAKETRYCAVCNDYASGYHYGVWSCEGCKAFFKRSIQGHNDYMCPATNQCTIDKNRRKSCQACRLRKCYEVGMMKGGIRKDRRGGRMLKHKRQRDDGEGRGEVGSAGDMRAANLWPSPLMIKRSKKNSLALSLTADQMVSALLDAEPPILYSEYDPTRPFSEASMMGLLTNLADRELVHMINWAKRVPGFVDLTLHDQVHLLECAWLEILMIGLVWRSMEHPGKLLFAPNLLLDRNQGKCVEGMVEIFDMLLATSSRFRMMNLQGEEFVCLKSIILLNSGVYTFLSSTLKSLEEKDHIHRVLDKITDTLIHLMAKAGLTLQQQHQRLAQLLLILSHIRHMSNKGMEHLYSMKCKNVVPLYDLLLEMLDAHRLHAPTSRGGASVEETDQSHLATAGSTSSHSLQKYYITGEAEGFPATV
# Method in brief: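 Beta-lactamase reporter, antagonist mode, HEK 293 GripTite cells; 0.5nM E2 stimulus, 18 h, 37 C; CCF4 dye 2 h RT; fluorescence. IC50 and efficacy from Hill fits, normalized to E2 and DMSO.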
# [17] = target: Glucocorticoid receptor (Homo sapiens) (UniProt P04150); experiment: qHTS assay for small molecule agonists of glucocorticoid receptor signaling (AID 588532; active = well fitted curve in the direction sought with a large enough effect in the signal ratio, with a control signal flat; the % refers to the signal ratio); conditions: HeLa MMTV-bla, beta-lactamase ratio, agonist, 18 h; stronger effect = higher value; percent of dexamethasone control, DMSO zero
# Chain of Glucocorticoid receptor (Homo sapiens) (P04150 whole entry, looked up): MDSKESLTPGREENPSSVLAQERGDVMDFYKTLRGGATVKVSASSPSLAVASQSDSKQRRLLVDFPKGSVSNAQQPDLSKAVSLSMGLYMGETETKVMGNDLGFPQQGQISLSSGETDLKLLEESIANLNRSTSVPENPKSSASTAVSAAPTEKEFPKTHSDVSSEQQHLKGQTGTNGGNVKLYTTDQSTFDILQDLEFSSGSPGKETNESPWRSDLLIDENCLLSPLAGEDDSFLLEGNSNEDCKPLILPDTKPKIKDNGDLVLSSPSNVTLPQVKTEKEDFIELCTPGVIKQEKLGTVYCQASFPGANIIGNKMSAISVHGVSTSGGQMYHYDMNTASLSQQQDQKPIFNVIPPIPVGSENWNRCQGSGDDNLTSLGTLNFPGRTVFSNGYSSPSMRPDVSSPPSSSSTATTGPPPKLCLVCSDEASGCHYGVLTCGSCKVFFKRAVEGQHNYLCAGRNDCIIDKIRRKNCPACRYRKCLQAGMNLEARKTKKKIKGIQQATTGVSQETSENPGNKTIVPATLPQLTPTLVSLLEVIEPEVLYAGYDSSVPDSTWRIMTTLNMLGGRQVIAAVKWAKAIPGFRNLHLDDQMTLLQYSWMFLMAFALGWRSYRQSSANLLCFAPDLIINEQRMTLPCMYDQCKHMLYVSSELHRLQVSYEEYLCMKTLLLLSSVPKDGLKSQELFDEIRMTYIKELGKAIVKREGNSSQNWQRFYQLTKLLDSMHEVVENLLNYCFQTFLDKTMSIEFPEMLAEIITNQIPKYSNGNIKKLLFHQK
# Method in brief: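 Using MMTV-bla HeLa cells in medium with 1% stripped FBS and 25 mM HEPES, compounds were titrated and incubated overnight-length (18 h). Beta-lactamase cleavage of CCF4 was quantified by dual-emission fluorescence.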
# [18] = target: Glucocorticoid receptor (Homo sapiens) (UniProt P04150); experiment: qHTS assay for small molecule antagonists of glucocorticoid receptor signaling (AID 588533; active = well fitted inhibition curve with a large enough effect in the signal ratio, with a control signal flat, not every such curve was filed as active; the % refers to the signal ratio;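 note: cells stimulated with 2 nM dexamethasone as agonist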); conditions: HeLa MMTV-bla, GRE beta-lactamase ratio, antagonist mode, 18 h; series mostly up to 76.8 µM
# Method in brief: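 Antagonist-mode qHTS: compound titrations added to GRE-bla HeLa cells, then dexamethasone 2 nM final; 18 h, 37 C. CCF4 FRET fluorescence normalized to dexamethasone and DMSO; IC50 from Hill fit.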
# [19] = qHTS assay for small molecule activators of the p53 signaling pathway (AID 651743; active = well fitted activation curve with a large enough effect in the signal ratio, not every such curve was filed as active; the % refers to the signal ratio); conditions: HCT-116 p53RE-bla, beta-lactamase FRET ratio, 16 h; activation: stronger effect = higher value
# Method in brief: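 Read-out is fluorescence intensity from the LiveBLAzer B/G FRET substrate, added for 2 hours at room temperature after HCT-116 p53RE-bla cells had been incubated with compounds for 16 hours at 37 C.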
# [20] = target: Estrogen receptor (Homo sapiens) (UniProt P03372); experiment: qHTS assay for small molecule agonists of estrogen receptor alpha signaling (AID 588514); conditions: ER-alpha-UAS-bla HEK293, beta-lactamase ratio, 18 h; series mostly up to 76.8 µM; note: nearly all actives have a fitted effect of over 70% in size
# Method in brief: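 Cells were plated at 5000/well, incubated 4 hrs at 37 C, dosed with compound titration series, incubated 18 hrs at 37 C, loaded with CCF4 dye for 2 hrs at RT, then fluorescence was read.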
structure (smiles),measurement,setting,value
CC(C)[N+](=O)[O-],Potency,[1],> 92 µM (inactive)
same,Potency,[2],inactive
same,Potency,[3],inactive
same,Potency,[4],inactive
same,activation,[5],-1.29% (inactive)
same,max response,[6],7.55%
same,outcome,[7],inactive
same,outcome,[8],inactive
same,outcome,[9],inactive
same,Potency,[10],inactive
same,activation,[11],0.897% (inactive)
same,Potency,[12],inactive
O=[N+]([O-])c1c(Cl)c(Cl)c(Cl)c(Cl)c1Cl,Potency,[13],> 92 µM (inactive)
same,Potency,[14],> 92 µM (inactive)
same,Potency,[15],31.6 µM (active)
same,Potency,[2],inactive
same,Potency,[4],inactive
same,Potency,[16],inactive
same,activation,[17],-3.84% (inactive) and -0.795% (inactive)
same,outcome,[18],inactive
same,max response,[6],0.973%
same,outcome,[7],inactive
same,outcome,[9],inactive
same,Potency,[10],inactive
same,activation,[11],-0.0122% (inactive) and 2.68% (inactive)
same,Potency,[12],inactive
CN(C)c1ccc(N(C)C)cc1,Potency,[14],> 92 µM (inactive)
same,Potency,[4],50.1 µM (active)
same,Potency,[16],inactive
same,activation,[17],1.15% (inactive)
same,outcome,[18],inactive
same,outcome,[8],inactive
same,Potency,[10],inactive
same,activation,[19],1.85% (inactive)
same,activation,[11],12.9% (inactive)
O=C(O)C(Br)CBr (configuration not stated),Potency,[14],> 92 µM (inactive)
same,Potency,[1],> 92 µM (inactive)
same,Potency,[3],inactive
same,Potency,[16],inactive
same,max response,[6],31.3%
same,outcome,[7],inactive
same,Potency,[10],inactive
same,activation,[19],3.2% (inactive)
same,activation,[11],2.43% (inactive)
same,Potency,[12],inactive
Cc1cc(N=Nc2ccccc2C)ccc1N,Potency,[14],> 92 µM (inactive)
same,Potency,[1],> 92 µM (inactive)
same,Potency,[3],inactive
same,Potency,[4],inactive
same,activation,[5],-3.42% (inactive) and -2.58% (inactive)
same,max response,[6],-21.5%
same,outcome,[7],inactive
same,outcome,[8],inactive
same,outcome,[9],inactive
same,Potency,[10],inactive
same,activation,[19],-4.82% (inactive) and -5.43% (inactive)
same,Potency,[11],44.7 µM (active)
Cc1ccc2c(c1N)C(=O)c1ccccc1C2=O,Potency,[13],> 92 µM (inactive)
same,Potency,[1],> 92 µM (inactive)
same,Potency,[15],25.1 µM (active)
same,Potency,[3],inactive
same,Potency,[4],inactive
same,Potency,[16],inactive
same,activation,[5],-0.569% (inactive) and 1.06% (inactive)
same,activation,[17],-11.3% (inactive) and -4.68% (inactive)
same,outcome,[18],inactive
same,outcome,[8],inactive
same,activation,[19],7.91% (inactive) and 8.94% (inactive)
Cc1cnc[nH]1,Potency,[13],> 92 µM (inactive)
same,Potency,[1],> 92 µM (inactive)
same,Potency,[15],inactive
same,Potency,[2],inactive
same,Potency,[3],inactive
same,Potency,[4],inactive
same,activation,[5],-0.548% (inactive)
same,activation,[17],-8.66% (inactive)
same,outcome,[18],inactive
same,outcome,[8],inactive
same,outcome,[9],inactive
same,activation,[19],-6.55% (inactive)
same,activation,[11],1.06% (inactive)
same,Potency,[12],inactive
CCCCCCCCCCCCCl,Potency,[13],> 92 µM (inactive)
same,Potency,[1],> 92 µM (inactive)
same,Potency,[15],inactive
same,Potency,[2],inactive
same,Potency,[4],inactive
same,Potency,[16],inactive
same,Potency,[20],inactive
same,outcome,[18],inactive
same,max response,[6],10.4%
same,outcome,[7],inactive
same,outcome,[8],inactive
same,outcome,[9],inactive
same,activation,[19],-1.06% (inactive)
same,Potency,[12],inactive
Nc1ccc([N+](=O)[O-])cc1N,Potency,[14],> 92 µM (inactive)
same,Potency,[1],> 92 µM (inactive)
same,Potency,[2],inactive
same,Potency,[3],inactive
same,Potency,[4],inactive
same,max response,[6],3.68%
same,outcome,[7],inactive
same,outcome,[8],inactive
same,outcome,[9],inactive
same,Potency,[10],inactive
same,activation,[11],1.47% (inactive) and 1.07% (inactive)

# — PubChem BioAssay (NCATS)
